In PubChem BioAssay AID1347426 (Functional Genomics Laboratory (NCATS/FGL), 2020):
The whole screen tested about 31,000 sequences, of which about 1,400 (4.5%) were called active. Shown is part of a subset that was picked to be rich in actives. A number with no mark means an inactive call.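 Rule for the calls: active = median seed-adjusted z-score above 1 or below -1; inactive = the rest.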

Experiment: Novel Modifiers of Survival Motor Neuron (SMN) Protein: Gene Identification via Genome-wide siRNA Screen;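 note: luminescence tracks full-length SMN protein made from the SMN2 reporter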
Details: HEK293T SMN2-luciferase reporter, siRNA knockdown, 72 h; actives lie on both sides
How it was run: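 Steps: spot 1 pmol siRNA, add Lipofectamine RNAiMax in serum-free DMEM, seed HEK293T SMN2–luciferase reporter cells; incubate 72 h at 37 °C; add ONE-Glo; normalize luminescence to control siRNA, log10, MAD. Candidates: |MAD| > 1.0.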

Sequence | median seed-adjusted z-score
GCAAGACCUUUGACUACAATT against SSRP1 | -0.31
AGCUCUACAUUGGCGAUGATT against DUPD1 | -0.406
CAGUCUUGAUUCCACUGAATT against PCDHA3 | 0.311
CAUAUAUGAUUGCAUCAAATT against ACTL6A | 1.11 (active)
AGUUUGUCCUGAAGAAUUATT against PTPN23 | -0.0473
CUGUUUAAGCGAUGACAAATT against CFL2 | -0.148
GGACUACAGUAUACAUUGUTT against PCDH24 | 0.345
GCAGAUAAGAUCAAGAUCATT against SRPK3 | -0.643
CAGACUUAUUGUAACAAGATT against ENPP3 | 0.66
GAACUUUUGGGACCAAAUATT against NME5 | 0.393
AGACACCCUUUGGACCACATT against ZFAND2A | 0
AAAGAAUCAUUGUGAAAGATT against PARVA | 0.0852
GAGAGUAUCGAAACCGUUUTT against GNPTAB | 0.296
CCCUCUCAGUACUACGCUATT against ZMYND10 | 0.255
GAGACAAAUUUGGGCCUUATT against HSF4 | 0.926
GGCAGAGCCUGACCACUUUTT against LOC100137047-PLA2G4B | -0.022
CCUAAAUGAUCGCAAAGUATT against PABPC1 | -0.126
ACAUGAUCAUCAGUGUGAATT against FABP4 | 0.227
GGAAAAACCUUCUACCUGATT against ZNF12 | -0.144
GCGCAGCUCUGGAAUUUGATT against OXCT2 | -0.449
CAGUCGGAUCCAGAGCUGATT against GCHFR | -0.559
GGACUACAAAGGUUCUCGATT against CDH18 | 0.21
CCACGAUGUGGGAUAAUAATT against GALNAC4S-6ST | 0.218
CUCACAACAAAUUACUUAATT against CYP2C9 | 0.246
GGAUCGGUAUGUAGCAAUATT against HTR2C | -0.115
UAUGGGCUCUUGAACCAAATT against MTNR1B | -0.393
GGAAUUUUUCGGGUGGUUATT against ELF5 | -0.45

Sequence | median seed-adjusted z-score
UGAUAGAGAUCAACCCAUATT against PSMB5 | -1.37 (active)
CAGUGCUCAUGGAACUCUUTT against HMGCS2 | -0.465
GAACCGCCCUCCUGAUUAATT against WNT3A | -0.66
GCUUCAGAGUCAACGGACATT against MICB | 0.162
ACUUCAUGAUGGAUAUCCATT against KCNN4 | 0.00864
GGAAGGACUGCGAACCUUATT against POLM | -1.55 (active)
GCUCUAACCUCACUAAUCATT against ZNF256 | 0.00739
CCAUUGAUCUGCACUACUATT against NUP85 | 0.948
CUCUUAUAGUUGAUCGUGATT against ATAD2B | 0.0192
CGACGACGUGCAAGACCAATT against ZNF787 | -0.0628
GGACUUCAGGGUUUAACAATT against FOLR1 | -1.31 (active)
CGUGUUAGUGAAUAAAGUATT against ZNF771 | 0.108
CGAAGUUCAAGUAUAGGUATT against RAG1 | -1.35 (active)
GCCCUUUACAUACUCUUCATT against IL23R | 0.512
AACUCUUCAGGUGAAGAUATT against SLC8A2 | 0
GGACGAGAGAUGUACAUUATT against CNGA1 | -1.08 (active)
GCAUUCGAAUUAUAGAACATT against SLC16A14 | 0.464
CAACAUUCAUGGACGGGAATT against SLC2A7 | -0.0337
AGGGAACAAGUUUACCAAATT against GTF2IRD1 | -0.282
GAGUUCUACUUGUCCAAUUTT against ZDHHC20 | -0.936
AGGCAAAGACGGAACAACATT against TRIM69 | 0.214
GCACAGAUGAAGCCCGCUUTT against ARL11 | 1 (active)
CUCCUUCCCGGAUGAUUUATT against KLF17 | -0.131
CCUGCUUACCUGAUCAAAATT against SLC25A34 | -0.256
GCAGGCUAAUCGCAAUGAATT against ANXA13 | -0.467
CGUGGUACCAGACAUCUGATT against CCL17 | 0.178
CCAGGUGUAUUCAAUGGAATT against FMO3 | -0.0769
